The source of these data is ChEMBL document CHEMBL1201862, “PubChem BioAssay data set” (2004).

Among all 420,000 compounds or so, about 50,000 (12%) were called active. Inconclusive results (about 26%) are left out. The calls are words filed in the database; no cut-off is given here. Many of the other results were omitted from the sample, so actives are more common in it than they were.

Chain of Tyrosyl-DNA phosphodiesterase 1 (Homo sapiens) (Q9NUW8 whole entry): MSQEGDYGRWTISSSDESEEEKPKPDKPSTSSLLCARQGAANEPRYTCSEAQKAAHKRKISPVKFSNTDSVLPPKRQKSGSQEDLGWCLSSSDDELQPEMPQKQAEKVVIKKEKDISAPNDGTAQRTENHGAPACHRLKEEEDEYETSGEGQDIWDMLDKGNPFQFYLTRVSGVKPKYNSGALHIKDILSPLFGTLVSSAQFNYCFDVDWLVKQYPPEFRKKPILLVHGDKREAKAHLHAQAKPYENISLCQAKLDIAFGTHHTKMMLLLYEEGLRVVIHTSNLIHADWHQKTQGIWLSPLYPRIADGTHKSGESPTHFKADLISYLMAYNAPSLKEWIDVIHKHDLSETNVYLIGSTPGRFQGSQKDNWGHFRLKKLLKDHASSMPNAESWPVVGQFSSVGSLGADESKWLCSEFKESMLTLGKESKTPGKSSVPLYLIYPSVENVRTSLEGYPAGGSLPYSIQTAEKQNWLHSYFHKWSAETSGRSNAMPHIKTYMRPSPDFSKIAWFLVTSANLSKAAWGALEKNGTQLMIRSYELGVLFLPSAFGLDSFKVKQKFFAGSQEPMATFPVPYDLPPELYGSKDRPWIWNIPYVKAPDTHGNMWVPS

This assay concerns the target Tyrosyl-DNA phosphodiesterase 1 (Homo sapiens) (UniProt Q9NUW8). Briefly: qHTS for Inhibitors of human tyrosyl-DNA phosphodiesterase 1 (TDP1): qHTS in cells in presence of CPT. The assay is classed as functional. On the technique in general: In qHTS, concentration-response curves come from the screen itself.
Regarding `COc1ccccc1/C=C/C(=O)c1cccs1`, the Potency was 9.44 µM (active). Turning to `CC(C)C(C)c1cccc2c1NC=S2C(C)C(C)C` (stereo not given), the Potency was 5.62 µM (active). Then `ICCCCN1C=S(CI)c2ccccc21` (stereo not given), with 10 µM (active); and `Cc1cccc2c1N(CCCCI)C=S2C` (stereo not given), with 3.98 µM (active).

As to `COc1ccc(OC)c(/C=C/c2cccc3c2N(CCCCI)C=S3/C=C/c2cc(OC)ccc2OC)c1` (stereo not given), the Potency was 6.31 µM (active).
